Bioassay records: PubChem, National Center for Advancing Translational Sciences (NCATS)
JMJD2A Tudor = qHTS Assay for Inhibitors of JMJD2A-Tudor Domain; Lysine-specific demethylase 4A (Homo sapiens), O75164; hit rate 4.4% among 390,000; Potency, µM (series often up to 114 µM), for inactives: at the highest dose activity change, negative = inhibition, most hits filed as inhibitors; AlphaScreen JMJD2A-Tudor / H3K4me3 peptide binding; note: potency is the fitted concentration of half-maximal effect; % is set by controls: 0 for no effect and ±100 for the full control effect; nearly all actives have a fitted effect of over 50% in size
GCN5L2 inh = qHTS Assay for Inhibitors of GCN5L2; Histone acetyltransferase KAT2A (Homo sapiens), Q92830; GCN5L2 HAT assay, ThioGlo1 CoA-SH fluorescence; Potency, µM (highest dose often 58.9 µM), without a hit: at the top dose activity change, negative = inhibition, most hits filed as inhibitors; hit rate 0.21% among 390,000; note: potency is the fitted concentration of half-maximal effect; % is set by controls: 0 for no effect and ±100 for the full control effect
Target sequence (Q92830 whole entry, looked up): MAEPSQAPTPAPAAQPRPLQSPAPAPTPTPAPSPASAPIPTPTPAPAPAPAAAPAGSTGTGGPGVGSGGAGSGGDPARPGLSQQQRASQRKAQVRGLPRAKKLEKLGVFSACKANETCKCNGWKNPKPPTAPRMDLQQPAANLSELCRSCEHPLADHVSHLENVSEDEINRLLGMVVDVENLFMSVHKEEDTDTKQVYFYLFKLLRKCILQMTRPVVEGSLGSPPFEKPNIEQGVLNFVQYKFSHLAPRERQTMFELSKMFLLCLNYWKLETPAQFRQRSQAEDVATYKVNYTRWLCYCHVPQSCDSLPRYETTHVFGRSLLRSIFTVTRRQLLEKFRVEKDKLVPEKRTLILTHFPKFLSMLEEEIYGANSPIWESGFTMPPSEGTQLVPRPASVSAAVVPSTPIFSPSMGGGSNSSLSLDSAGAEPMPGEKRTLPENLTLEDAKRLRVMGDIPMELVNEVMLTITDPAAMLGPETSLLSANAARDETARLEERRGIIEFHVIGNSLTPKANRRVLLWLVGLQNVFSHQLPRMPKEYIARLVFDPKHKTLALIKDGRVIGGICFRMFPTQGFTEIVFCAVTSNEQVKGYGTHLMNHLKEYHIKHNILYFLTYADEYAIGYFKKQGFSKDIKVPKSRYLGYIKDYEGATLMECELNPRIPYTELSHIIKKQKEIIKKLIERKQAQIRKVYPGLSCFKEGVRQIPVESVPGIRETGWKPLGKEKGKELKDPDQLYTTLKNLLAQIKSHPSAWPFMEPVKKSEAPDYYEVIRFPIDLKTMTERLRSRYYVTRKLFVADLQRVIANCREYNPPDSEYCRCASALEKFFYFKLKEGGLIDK
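Fluorescence readout, Ex340nm/Em540nm: ThioGlo1 (50uM final) reacts with free CoA thiol released as 20nM GCN5L2 acetylates H3(1-25) peptide (75uM) using acetyl-CoA (70uM). Compound and enzyme sat 15 min beforehand; 20 min room-temperature reaction.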
HP1b chromo inh = HTS for Inhibitors of HP1-beta Chromodomain Interactions with Methylated Histone Tails | Chromobox protein homolog 1 (Homo sapiens), P83916 | AlphaScreen HP1-beta / biotin-H3K9me3 peptide binding | Potency, µM (doses to about 114 µM), without a hit: at the highest dose activity change, negative = inhibition, usual class: inhibitors | hit rate 0.56% among 390,000; note: potency is the fitted concentration of half-maximal effect; nearly all actives have a fitted effect of over 70% in size
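HP1-beta protein (50 nM final) preincubated 30 min at room temperature with biotinylated H3(1-18)K9me3 peptide (50 nM) in PBS pH 7.4, 0.01% Tween-20, then compound added for 30 min. AlphaScreen streptavidin donor/nickel chelate acceptor beads (10 ug/mL final), 30 min dark, luminescence read.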
BAZ2B inh = qHTS Assay for Inhibitors of BAZ2B; Bromodomain adjacent to zinc finger domain protein 2B (Homo sapiens), Q9UIF8; AID 504333, 2011; Potency, µM (top dose mostly 114 µM), inactives show top-dose activity change, negative = inhibition, usual class: inhibitors; hit rate 4.4% among 360,000; AlphaScreen BAZ2B-H3K14Ac peptide displacement; note: potency is the fitted concentration of half-maximal effect; % is set by controls: 0 for no effect and ±100 for the full control effect; nearly all actives have a fitted effect of over 60% in size
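Inhibition is scored as reduced AlphaScreen emission. The BAZ2B/b-H3(5-23)K14Ac complex (50 nM each) in PBS pH 7.4, 0.01% Tween-20 meets compound (up to 110 uM) for 30 min at RT before bead addition.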
PLK1 PBD block = qHTS for Inhibitors of PLK1-PDB (polo-like kinase 1 - polo-box domain): Primary Screen; Serine/threonine-protein kinase PLK1 (Homo sapiens), P53350; hit rate 2.8% among 360,000; Plk1 PBD binding of FITC phosphopeptide, fluorescence polarization; Potency, µM, for inactives: max response, negative = inhibition, actives largely listed as inhibitors; note: potency is the fitted concentration of half-maximal effect; series mostly up to about 57 µM; % is set by controls: 0 for no effect and ±100 for the full control effect; nearly all actives have a fitted effect of over 65% in size
PI5P4Ka inh = qHTS for Inhibitors of phosphatidylinositol 5-phosphate 4-kinase (PI5P4K) | AID 652105, 2013 | max response, % | PI5P4Kalpha enzyme, ADP-Glo luminescence, 60 min; stronger effect = lower value | hit rate 1.2% among 330,000; active = max response of -50% or lower; inconclusive = between -30% and -50%; inactive = -30% or higher; note: value at the top dose of about 77 µM; % is set by controls: 0 for no effect and ±100 for the full control effect
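Reactions run in 0.038 M HEPES pH 7.4, 0.28 mM EGTA, 0.1% CHAPS and 5% DMSO, with PI5P4Kalpha, substrate, compound and 5 microM ATP final, one hour at room temperature. Readout is ADP-Glo luminescence.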
Active calls of the source: *; ? = inconclusive; . = no result shown; [ ] = dose if it differs, or a comment. Shown are actives, neighbours in structure and some others; about 7% of the full set was active somewhere. Unless noted, calls come from the whole dose curve; as a rule, active = well fitted curve in the direction sought with a large enough effect; inconclusive = small, poorly fitted or top-dose-only effect, or another doubt; inactive = no such curve, though single readings can be large; an effect the other way counts as inactive or inconclusive.

SMILES	JMJD2A Tudor	GCN5L2 inh	HP1b chromo inh	BAZ2B inh	PLK1 PBD block	PI5P4Ka inh
Cc1ccccc1NC(=O)Cc1nc(COC(=O)C(C)C)cs1	-6.4%	-3.8%	25.9%	-11.3%	-4.1%	-0.3
COC(=O)c1c(NC(=O)c2ccc(C)c(S(=O)(=O)Nc3ccccc3C)c2)sc2c1CCCC2	2.6%	0.5%	35.5%	1.7%	-3.1%	.
C=CCNC(=O)C1CC(=O)N(c2ccc(OCC(=O)Nc3ccc(C)cc3)cc2)C1 (configuration not stated)	-6.6%	-29.7%	16.8%	-38.8%[57.1 µM]	-1.4%	0.9
COc1ccc(OC)c(/C=N/c2oc(-c3ccco3)c(-c3ccco3)c2C#N)c1	50.1µM*	-21.6%	?	18.6%	-11.7%	-78.8*
Cc1cc(O)c(Oc2cc(C)cc(O)c2O)c(O)c1	39.8µM*	-8.2%	?	?	?	?
CCOc1ccc(NC(=O)Cn2cc(C(=O)c3ccc(CC)cc3)c(=O)c3cc(OC)c(OC)cc32)cc1	-14.6%	-2.5%	43.4%	-0.9%	.	.
O=C(NCc1ccccc1)c1ccc2c(c1)N(Cc1ccc(F)cc1)CCS2	-25.2%	-7.8%	58.1%	-15.6%	.	.
O=S(=O)(c1ccccc1)c1nc(-c2cccs2)oc1N1CCCCC1	-16.8%	0.1%	-23.3%	35.5µM*	.	.
CSc1nnc2c3cc(F)ccc3n(C)c2n1	-12.0%	?	33.2%	?	-4.3%	4.2
CCCCCNCc1ccc(OCc2ccc(Cl)nc2)c(OC)c1	-17.4%	-3.9%	11.8%	2.5%	-4.0%	-4.8
Cc1cc(C)nc(SCC(=O)NNS(=O)(=O)c2ccc(C#N)cc2)n1	44.7µM*	-4.7%	?	56.2µM*	?	?
O=C(/C=C/c1ccc(OC(F)F)cc1)Nc1cccc(S(=O)(=O)NC2=NCCCCC2)c1	-25.7%	-5.8%	12.8%	-20.5%	0.0%	4.0
C=CCn1ccc2c([N+](=O)[O-])cccc2c1=O	-16.1%	-2.7%	-1.7%	-19.6%	-11.6%	-5.4
Cc1cc(-c2n[nH]c(=S)n2/N=C/C=C/c2ccco2)n[nH]1	2.82µM*	-1.4%	3.8%	50.1µM*	-27.3%	?
CCc1sc(C(=O)N2CCN(c3ncccn3)CC2)cc1Br	4.6%	-23.9%	34.5%	1.5%	-0.3%	-0.5
CCC1CCCCN1C(=S)NC(=O)c1cccs1 (configuration not stated)	-25.7%	-6.7%	12.2%	-25.2%	-12.8%	-5.3
CC(/C=N/NC(=O)c1ccc(CN2c3cccc4cccc(c34)S2(=O)=O)cc1)c1ccccc1 (configuration not stated)	-11.3%[57.1 µM]	-21.5%	4.9%	8.9%	?	?
COc1cccc(OC)c1C(=O)Nc1ccc2c(c1)CCCN2S(=O)(=O)c1ccc(C)cc1	?	?	4.4%	-9.2%	10.6µM*	-15.2
Cn1cncc1C#Cc1ccc2cc(CCO)oc(=O)c2c1	-28.1%	-10.3%	41.4%	56.2µM*	-11.0%	1.4
Cc1ccc(C(=O)c2oc3ccc(Cl)cc3c2NC(=O)CN2CCN(C)CC2)cc1	?	0.3%	-8.6%[57 µM]	25.1µM*	-1.3%	-2.4
Cc1ccccc1NC(=O)CSc1[nH]c(=O)cc(C)c1C#N	-16.3%	-9.7%	36.9%	4.9%	21.2µM*	-56.0*
O=C(N/N=C/c1ccc(C(=O)O)cc1)C1=NNC(c2ccccc2)(c2ccccc2)C1	79.4µM*	2.5%	35.2%	?	?	-21.8
CCOc1ccc(C(=O)NCC(=O)Nc2ccc(N3CCOCC3)cc2)cc1OCC	-25.7%	4.5%	18.2%	6.0%	-0.6%	0.0
COc1ccccc1N(CC(=O)NCc1ccccc1)S(=O)(=O)c1cccs1	.	.	.	.	2.4%	6.0
COC(=O)c1ccc(C2c3c(oc4ccccc4c3=O)C(=O)N2c2nc(C)c(C(=O)OC)s2)cc1 (configuration not stated)	-18.2%	-13.4%	9.8%	-11.5%	.	.
SMILES	JMJD2A Tudor	GCN5L2 inh	HP1b chromo inh	BAZ2B inh	PLK1 PBD block	PI5P4Ka inh
O=C(O)/C(CC(=O)c1ccc(Cl)cc1)=N/Nc1ccc([N+](=O)[O-])cc1[N+](=O)[O-]	39.8µM*	-22.4%	-38.4%	39.8µM*	23.8µM*	-53.4*
COc1cccc(NC(=O)C(Cc2ccccc2)n2cccc2)c1 (configuration not stated)	-12.0%	-0.1%	10.5%	?	3.4%	3.2
CCCC(=O)Nc1nnc(S(=O)(=O)N(C)Cc2ccco2)s1	?	-2.8%	-13.4%[57 µM]	?	26.7µM*	-8.6
Cc1cccc(C(=O)NCC(=O)N2CCN(c3ccccn3)CC2)c1	-9.8%	-2.8%	14.1%	.	-5.9%	-1.7
NC(=O)C1CCCN(Cc2ccc(Cl)cc2)C1 (configuration not stated)	3.16µM*	-15.6%	-55.6%	79.4µM*	1.6%	.
CCc1cccc(NC(=O)CN(C)S(=O)(=O)c2ccc3c(c2)n(C)c(=O)c(=O)n3C)c1	2.6%	-0.6%	37.6%	4.1%	.	.
CCOCN(C(=O)Cn1c(CC(C)C)nc2ccccc21)c1c(C)cccc1CC	0.0%	0.8%	37.2%	-1.8%	.	.
Fc1ccc2[nH]c3c(c2c1)CN(C(=S)NCc1ccccc1)CC3	?	-7.1%	-18.5%	56.2µM*	-21.3%	1.0
Nc1nc2c(c(=O)[nH]1)C(c1ccccc1)C1=C(N2)c2ccccc2C1=O (configuration not stated)	-6.1%	-15.5%	2.2%	?	-8.6%	-24.8
C#CCNC(=O)C(C)c1ncc(C(F)(F)F)cc1Cl (configuration not stated)	-26.3%[11.4 µM]	-7.1%	7.2%	2.4%	6.7µM*	-4.5
CCOC(=O)c1ccccc1OC(=O)CS(=O)c1ccccc1[N+](=O)[O-] (configuration not stated)	-13.3%	-2.3%	38.8%	-34.8%	23.8µM*	5.2
C/C(=N\NC(=O)c1ccc(Cl)cc1)c1cccc(NC(=O)c2cccnc2)c1	-11.1%	-4.9%	50.4%	1.2%	-4.7%	5.5
O=S(=O)(c1ccc2c(c1)OCCO2)N1CCN(S(=O)(=O)c2cccc3cccnc23)CC1	-13.0%	.	.	.	.	.
C=CCn1c(-c2ccc(Cl)cc2)c[nH]c1=S	25.1µM*	-3.2%	8.8%	-27.0%	-6.5%	.
Cn1nc(-c2ccc(Cl)cc2)c2cc(C(=O)NC3CC3)sc21	?	-7.2%	1.5%	-2.0%	29.9µM*	-19.1
